Source: PubChem BioAssay
D2 PAM-1 – positive allosteric modulators of human D2 dopamine receptor; P14416; HEK293 T-REx D2, calcium flux, EC20 dopamine potentiation; potentiation, % at 10 µM; 0.34% of 340,000 active; AID 485347;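 active means potentiation over 3 SD above the plate norm, cut at about 30% in these data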; further: 0% is about no effect
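Primary screen. Calcium kinetics in induced HEK293 T-REx D2 cells: compound pre-addition 180 s, EC20 dopamine, 180 s more.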
D2 antag – antagonists of human D2 dopamine receptor. 2% of 340,000 active. HEK293 TREx D2 cells, calcium flux, dopamine EC80. AID 485344. inhibition, % at 10 µM. P14416; in the data active means inhibition above about 30%; inactive means below that, where a call was filed; further: 0% is about no effect
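Dopamine at EC80 is the agonist stimulus; test compounds precede it by 180 s. Calcium flux read kinetically in a force-coupled, inducible HEK293 T-REx D2 cell line.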
D2 ag-1 – activates the human D2 dopamine receptor | P14416 | HEK293 T-REx D2 cells, calcium flux agonist mode | activation, % at 2 µM | 0.53% of 340,000 active | AID 485358;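 active means activation over 3 SD above normal in the single-dose calcium agonist read, cut at about 30% in these data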; further: 0% is about no effect
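Calcium-flux readout, 1 cycle/sec over 180 s following compound pin transfer, in inducible HEK293 Trex D2 cells (force-coupled); dopamine controls included. Positive calcium responses during this window marked compounds as potential agonists.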
D2 PAM-2 – human D2 receptor positive allosteric modulation; DiscoveRx D2 beta-arrestin cells, luminescence, 90 min; 100% = 57 uM dopamine signal; potentiation, % (test concentration not listed); 0.23% of 360,000 active; AID 624464; in the data active means potentiation above about 50%; inconclusive means mostly about 30% to 49%
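D2 cells co-treated with compound plus 50 nM dopamine (EC20) for 90 min at 37 deg C to detect potentiation. Beta-arrestin recruitment was read as enzyme-fragment luminescence after 1 h at ambient temperature. Full response was set by 57 uM dopamine.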
D2 ag-2 – agonists of human D2 dopamine receptor (beta-arrestin); P14416; DiscoveRx PathHunter D2 beta-arrestin, luminescence, 90 min; 100% = 57 uM dopamine signal; activation, % (test concentration not listed); 0.084% of 360,000 active; in the data active means activation above about 40%; inconclusive means between about 15% and that limit
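Agonist mode: compounds alone added to overnight-plated D2 PathHunter cells for 90 min at 37 C, with 57 uM final dopamine (EC100) defining full response. Beta-arrestin recruitment detected by chemiluminescent reagent, read after 1 h at ambient temperature.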
D3 ag – D3 receptor agonism confirmed, beta-arrestin readout | 4% of 2,300 active | DiscoveRx D3 beta-arrestin cells, luminescence, 90 min | shares compounds with D2 ag-1 | Potency, µM (highest dose often 76.9 µM), for the others: at the highest dose activation, actives largely listed as activators;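 further: potency means the concentration at half of the fitted maximal effect; 100% = dopamine control response; nearly all actives have a fitted effect of over 70% in size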
Target sequence (P35462 whole entry, looked up): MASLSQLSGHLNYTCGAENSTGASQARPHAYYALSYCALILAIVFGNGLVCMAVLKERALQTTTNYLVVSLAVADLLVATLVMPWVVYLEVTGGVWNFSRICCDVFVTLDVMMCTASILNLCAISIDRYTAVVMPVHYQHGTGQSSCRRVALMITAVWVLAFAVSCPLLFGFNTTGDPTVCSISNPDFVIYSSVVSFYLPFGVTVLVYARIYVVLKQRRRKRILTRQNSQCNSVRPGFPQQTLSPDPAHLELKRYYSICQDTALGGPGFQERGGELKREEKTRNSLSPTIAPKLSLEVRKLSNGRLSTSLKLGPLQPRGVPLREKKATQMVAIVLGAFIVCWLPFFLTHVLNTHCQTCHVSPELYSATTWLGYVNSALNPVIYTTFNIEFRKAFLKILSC
D2 ag-3 – D2 receptor agonism, beta-arrestin counterscreen | DiscoveRx PathHunter D2 beta-arrestin, luminescence, 90 min; response scale: percent relative to full dopamine signal | Potency, µM (titrated, usually from 76.9 µM), for inactives: top-dose activation, hits mostly activators | AID 720507 | 5.9% of 2,300 active | shares compounds with D2 ag-1; further: potency means the concentration at half of the fitted maximal effect; % of control where 0% means no effect; nearly all actives have a fitted effect of over 70% in size
* hit, by the source's call; ? = inconclusive; nt = no result shown; ! = not confirmed by another sample. In the library only some 2.4% were active in any assay of this set; here they are far more common. Unless noted, the call rests on the fitted dose curve; in most records, active means well fitted activation curve with a large enough effect; inconclusive means small, poorly fitted or top-dose-only effect; inactive means flat fitted curve, though single readings scatter.

SMILES | D2 PAM-1 | D2 antag | D2 ag-1 | D2 PAM-2 | D2 ag-2 | D3 ag | D2 ag-3
CC(C(=O)Nc1cccc(S(=O)(=O)N2CCOCC2)c1)N1CCN(C/C=C/c2ccccc2)CC1 (stereo not given) | -23 | 80* | 51* | -12 | -2 | ? | 22%
CN(C)c1ccc(CNC(=O)c2cccc(NC(=O)N3CCSc4ncccc43)c2)cc1 | 5 | nt | 0 | nt | nt | nt | nt
Cc1cc(C)c(C)c(OCC(=O)Nc2ccc(S(=O)(=O)Nc3nc(C)cc(C)n3)cc2)c1 | -5 | nt | -1 | nt | nt | nt | nt
CCN1CCN(c2csc3ccc(C)cc3c2=O)CC1 | -2 | nt | -1 | nt | nt | nt | nt
O=C(CN1CCCC1)Nc1ccc(Br)cc1 | 7 | -22 | 1 | -3 | -2 | nt | nt
Cc1ccc(/C=N/c2sc3c(c2C#N)CCCCC3)o1 | nt | nt | nt | -3 | 14 | ? | 29%
CCOC(=O)c1c(C)[nH]c(CCC(=O)NCc2ccc(CC)cc2)c1C | -6 | nt | -1 | nt | nt | nt | nt
O=C(Nc1cccc(S(=O)(=O)N2CCCCC2)c1)C1CCCN1S(=O)(=O)c1ccccc1F (stereo not given) | -6 | 22 | 5 | 25 | 3 | 1% | 16%
CC1=C(C(=O)NCc2cccc(Cl)c2)C2(CCCCCC2)OC1=O | -2 | nt | 17 | nt | nt | nt | nt
Cc1ccc(NC(=O)CN(C)C(=O)c2cccc(S(=O)(=O)NCc3cccs3)c2)cc1 | -19 | -22 | 0 | -6 | 4 | nt | nt
COC(=O)c1ccc(CN2CCCC(C(=O)c3cc(F)ccc3OC)C2)cc1 (stereo not given) | -22 | 17 | 1 | -3 | -1 | nt | nt
OCC(O)CN1CCN(c2ccccc2)CC1 (stereo not given) | -22 | 59* | 82* | -16 | 14 | -5% | 17%
COc1cc(NC(=O)CSc2nc3nc(C)c(Cc4ccccc4)c(C)n3n2)cc(OC)c1OC | -3 | nt | 0 | nt | nt | nt | nt
COc1cc(/C=C2\S/C(=N/S(=O)(=O)Cc3ccccc3)NC2=O)c([N+](=O)[O-])cc1OC | 1 | nt | nt | -15 | -5 | nt | nt
CC(=O)c1cccc(NC(=O)CSc2nc3c(=O)n(C)c(=O)n(C)c3n2C)c1 | 9 | nt | nt | nt | nt | nt | nt
COc1ccc(-n2c(=O)c3c4c(sc3n(Cc3ccc(C)cc3C)c2=O)CCC4)c(OC)c1 | -25 | nt | -1 | nt | nt | nt | nt
CC(NCc1ccccc1)C1COc2ccccc2O1 (stereo not given) | -19 | 29 | 38* | -21 | 4 | 11% | 4%
N#CCN=C(c1ccccc1)c1ccccc1 | -8 | 20 | 0 | -8 | -8 | -10% | -3%
O=C(CN1CCN(C(=O)c2ccco2)CC1)Nc1ccc2c(c1)OCCO2 | -18 | 54* | 61* | 11 | ? | 25% | 24%
Cc1cc(NC(=O)c2ccccc2F)on1 | -19 | -2 | 68* | -3 | 4 | 0% | -4%
c1ccc2c(c1)CCN(Cc1nnnn1Cc1ccc3c(c1)OCO3)C2 | -24 | 24 | 68* | 16 | ? | 2% | ?
O=c1[nH]c(C2CCN(S(=O)(=O)c3ccc(C(F)(F)F)cc3)CC2)nc2c1nnn2Cc1cccc(F)c1 | 0 | -12 | 1 | -13 | -2 | nt | nt
CCCCn1c(/C=C/c2ccco2)nc2ccccc21 | -18 | 64* | 40* | -10 | -2 | -6% | -1%
Cc1ccc(/C=C/C(=O)OCC(=O)NCc2ccccc2)o1 | -4 | -6 | 0 | 7 | -4 | nt | nt
Cn1c(=O)cc(SCC(=O)N2CCN(c3ccccc3F)CC2)c2ccc(Cl)cc21 | -1 | nt | 0 | nt | nt | nt | nt
COc1ccc(OC)c(NC(=O)c2cccc(N3C(=O)C4C5CCC(C5)C4C3=O)c2)c1 (stereo not given) | nt | nt | nt | 5 | 11 | 19% | ?
COc1ccccc1C(=O)Nc1cccc(OCc2cc(=O)n3c4c(sc3n2)CCCC4)c1 | 2 | nt | 0 | nt | nt | nt | nt
